Measurements from PubChem BioAssay AID1159580 (chemical genetic matrix, 2015).
The campaign covered roughly 5,500 compounds. About 2,000 (36%) were called active. Another 18% or so got no clear call; they are omitted. No stated cut-off is given here; in the data, active means normalized growth mostly below about 0.91 (no sharp cut-off); inconclusive means no clear call, values can overlap the other calls; inactive means mostly above about 0.92. The list shows a part of the results.

Test: chemical genetic growth profiling, strain panel (AID 1159580);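 further: tested at 20 µM; growth read once vehicle control cultures reached saturation at 30 °C; 1 = growth at the plate median or of vehicle wells; lower values mean less growth of the strain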
Settings: S. cerevisiae deletion strains, growth OD

Measured: normalized growth

CC(C)(C)c1ccc(C(=O)Nc2ccc(C(F)(F)F)cc2)s1
active: locus YHR030C, strain SLT2, hits give low values 0.821
inactive: locus YAR019C, strain CDC15, hits give low values 0.985 | locus YBL105C, strain PKC1, hits give low values 0.991 | locus YBR135W, strain CKS1, hits give low values 0.994 | locus YBR136W, strain MEC1, hits give low values 0.972 | locus YBR160W, strain CDC28, hits give low values 0.984 | locus YDL017W, strain CDC7, hits give low values 0.997 | locus YDL028C, strain MPS1, hits give low values 0.967 | locus YDL101C, strain DUN1, hits give low values 1.01 | locus YDL108W, strain KIN28, hits give low values 0.972 | locus YDL132W, strain cdc53, hits give low values 0.988 | locus YDL214C, strain PRR2, hits give low values 0.952 | locus YDR052C, strain DBF4, hits give low values 0.996 | locus YDR054C, strain cdc34, hits give low values 0.989 | locus YDR226W, strain ADK1, hits give low values 0.976 | locus YDR477W, strain SNF1, hits give low values 0.952 | locus YER123W, strain YCK3, hits give low values 0.968 | locus YER133W, strain GLC7, hits give low values 0.977 | locus YFL009W, strain cdc4, hits give low values 0.976 | locus YFL029C, strain CAK1, hits give low values 0.987 | locus YFR003C, strain YPI1, hits give low values 0.999 | locus YFR019W, strain FAB1, hits give low values 0.972 | locus YFR028C, strain CDC14, hits give low values 0.985 | locus YGR040W, strain KSS1, hits give low values 0.954 | locus YGR052W, strain FMP48, hits give low values 1 | locus YGR092W, strain DBF2, hits give low values 0.966 | locus YHR079C, strain IRE1, hits give low values 0.963 | locus YHR082C, strain KSP1, hits give low values 0.991 | locus YHR205W, strain SCH9, hits give low values 0.92 | locus YIL147C, strain SLN1, hits give low values 0.989 | locus YJL095W, strain BCK1, hits give low values 0.957 | locus YJL128C, strain PBS2, hits give low values 0.943 | locus YJL157C, strain FAR1, hits give low values 0.976 | locus YJR016C, strain ILV3, hits give low values 0.996 | locus YJR066W, strain TOR1 (second series), hits give low values 0.967 | locus YJR066W, strain TOR1, hits give low values 0.929 | locus YKL048C, strain ELM1, hits give low values 0.988 | locus YKL067W, strain YNK1, hits give low values 0.944 | locus YKL101W, strain HSL1, hits give low values 0.935 | locus YKL193C, strain SDS22, hits give low values 0.986 | locus YKL203C, strain TOR2, hits give low values 1.05 | locus YLR113W, strain HOG1, hits give low values 0.863 | locus YLR133W, strain CKI1, hits give low values 0.971 | locus YLR403W, strain SFP1, hits give low values 0.974 | locus YML070W, strain DAK1, hits give low values 0.944 | locus YMR001C, strain CDC5, hits give low values 0.995 | locus YMR205C, strain PFK2 (second series), hits give low values 0.975 | locus YMR277W, strain FCP1, hits give low values 0.966 | locus YNL006W, strain LST8, hits give low values 0.981 | locus YNL020C, strain ARK1, hits give low values 0.973 | locus YNL161W, strain CBK1, hits give low values 0.985 | locus YNL183C, strain NPR1, hits give low values 1.01 | locus YNL207W, strain RIO2, hits give low values 0.991 | locus YNL222W, strain SSU72, hits give low values 0.988 | locus YNL307C, strain MCK1 (second series), hits give low values 0.99 | locus YOL078W, strain AVO1, hits give low values 0.989 | locus YOL136C, strain PFK27, hits give low values 0.939 | locus YOR061W, strain CKA2, hits give low values 1 | locus YOR119C, strain RIO1, hits give low values 0.993 | locus YOR231W, strain MKK1, hits give low values 0.925 | locus YOR329C, strain SCD5, hits give low values 0.999 | locus YPL031C, strain PHO85, hits give low values 0.977 | locus YPL153C, strain RAD53, hits give low values 0.951 | locus YPL204W, strain HRR25, hits give low values 0.951 | locus YPL209C, strain IPL1, hits give low values 0.991 | locus YPL256C, strain CLN2, hits give low values 0.899 | locus YPR025C, strain CCL1, hits give low values 1 | locus YPR106W, strain ISR1, hits give low values 0.98 | locus YPR111W, strain DBF20, hits give low values 0.955 | strain NNK1, hits give low values 0.98 | strain TSCII, hits give low values 0.983
